# Assay results: PubChem BioAssay
# Assay: basal MM1S mitochondrial membrane potential changes, profiling panel, cell-based, JC-1 fluorescence, 24 h, 100 nL compound (AID 1170); also: test concentration not given here
# Conditions: higher = more signal
row,SMILES,z-score
1,COCCOC(=O)N1C(=O)[C@@]2(c3cc(C#CCC(C(=O)OC)C(=O)OC)ccc31)[C@H](c1ccc(O)cc1)N1[C@H](c3ccccc3)[C@H](c3ccccc3)OC(=O)[C@H]1[C@@H]2C(=O)N1CCc2cc(OC)c(OC)cc2C1,0.22
2,C[C@]1(C(=O)O)c2ccccc2C(=O)N(Cc2cc(C(F)(F)F)cc(C(F)(F)F)c2)[C@H]1c1ccc(CO)cc1,-0.468
3,O=C(N1CCOCC1)[C@]1(CCS(=O)(=O)c2ccccc2)N=C(c2ccc(OCCCO)cc2)O[C@@H]1c1ccccc1,-0.424
4,CC1(C)OB(/C=C\CC(OC(=O)c2ccncc2)c2ccccc2)OC1(C)C (stereo not given),0.343
5,COC(=O)[C@]1(Cc2ccccc2CN=[N+]=[N-])N=C(c2ccc(OCCCO)cc2)O[C@@H]1c1ccccc1N=[N+]=[N-],-2.47
6,CC(C)(C)OC(=O)CC[C@@]1(C(=O)N2CCOCC2)N=C(c2ccc(OCCCO)cc2)O[C@@H]1c1ccccc1CN=[N+]=[N-],-0.567
7,COC(=O)[C@@]1(Cc2ccccc2)[C@H]2c3cc(C(=O)N(C)C)n(Cc4ccc(Cl)c(C(F)(F)F)c4)c3C[C@H]2CN1C(=O)c1ccccc1,-1.24
8,CN1C(=O)C2C(C1=O)C1C=C(CCCO)C2C(C2CC2)N1C (stereo not given),-0.641
9,CO[C@H]1O[C@H](CO)[C@@H](OC(=O)CCc2ccccc2)[C@@H]2OC(=O)[C@@H](Cc3ccc4ccccc4c3)C/C=C/C[C@H](Cc3ccc4ccccc4c3)C(=O)O[C@@H]12,0.0944
10,C=C(C(=O)CC[C@@H](OC(=O)c1ccccc1-c1ccccc1C(=O)O)c1ccc(OCCO)cc1)C(C)C,-0.547
